Results reported in PubChem BioAssay (NCI).
Values joined by “and” are separate entries in the source; they are usually repeats but may differ in a detail not shown here. Equal entries are not always repeated. This is part of a sample that, as a whole, favours compounds with a hit. Of some 79,000 tested, about 15% had one in any assay. Values without a mark were called inactive. Active and inactive are the calls of the source. Rule as the data show it: active = growth inhibition above about 70%; inactive = the rest.

Legend:
[1] = NCI Yeast Anticancer Drug Screen. Data for the rad50 strain (AID 155);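 also: 0% = growth of vehicle-only cultures of the same strain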; settings: S. cerevisiae rad50 strain growth inhibition, active compounds read high; at 50.0 µM unless noted
Summary of the method: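 Vehicle-treated cultures provide the reference for the growth inhibition reported for compound-exposed, repair-deficient yeast.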

[2] = NCI Yeast Anticancer Drug Screen. Data for the mec2-1 strain (AID 157); settings: S. cerevisiae mec2-1 strain, active compounds read high; at 50.0 µM unless noted
Summary of the method: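 Vehicle-treated cultures served as reference for growth inhibition of compound-exposed mec2-1 yeast.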

[3] = NCI Yeast Anticancer Drug Screen. Data for the sgs1 mgt1 strain (AID 161);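 also: 0% = growth of cultures given vehicle only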; settings: S. cerevisiae sgs1 mgt1 strain, active compounds read high; at 50.0 µM unless noted
Summary of the method: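 Test agents were incubated with a DNA-repair-mutant yeast strain. Growth was then read and compared against vehicle-treated controls.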

[4] = NCI Yeast Anticancer Drug Screen. Data for the cln2 rad14 strain (AID 165);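 also: 0% = growth equal to vehicle treated cultures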; settings: S. cerevisiae cln2 rad14 strain, active compounds read high; at 50.0 µM unless noted
Summary of the method: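 Each compound was tested on cln2 rad14 yeast. Inhibition of growth was calculated against vehicle-exposed controls.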

[5] = NCI Yeast Anticancer Drug Screen. Data for the bub3 strain (AID 167); settings: S. cerevisiae bub3 mutant strain, active compounds read high; at 50.0 µM unless noted
Summary of the method: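 Mutant yeast screening strain plus compound; vehicle-treated cultures serve as the 0% inhibition reference.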

[6] = NCI Yeast Anticancer Drug Screen. Data for the mlh1 rad18 strain (AID 175); settings: S. cerevisiae mlh1 rad18 strain growth inhibition, active compounds read high; at 50.0 µM unless noted
Summary of the method: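 Vehicle-treated cultures served as the reference for growth inhibition in a yeast strain carrying DNA damage repair alterations exposed to each compound.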

Row | SMILES | growth inhibition [1] | growth inhibition [2] | growth inhibition [3] | growth inhibition [4] | growth inhibition [5] | growth inhibition [6]
1 | CC(C)(C)C(C(=O)O)C(=O)O | 11.2% | 8% | 0.45% | -7.4% | 5.2% | 13.6%
2 | C(=N\N(c1ccccc1)c1ccccc1)/C(c1ccccc1)c1ccccc1 | 2.55% | -3.2% | 1.9% | -3.95% | 2.2% | -4.35%
3 | Cc1ccccc1OC(=O)Oc1ccccc1C | 8.7% | -2.6% | 4.8% | 1% | 21.1% | 21.9%
4 | Cc1cc(O)cc(C)c1O | 7.05% | 5.45% | 2.8% | -23.4% | -0.3% | -7.75%
5 | CC(=O)[C@@]1(O)CC[C@H]2[C@@H]3CC=C4C[C@@H](Cl)CC[C@]4(C)[C@H]3CC[C@@]21C | -16.9% | 4.85% | 13.8% | -2.75% | 8.5% | 7.1%
6 | CCCCCCCCCCCCCCCc1ccc(N)c(OC2OC(CO)C(O)C(O)C2O)c1 (stereo not given) | -2.15% and -16.8% | 6.7% and -18.2% | 8.8% and 8.55% | -8.15% and -28.3% | -5.6% and 0.95% | 18.1% and -0.4%
7 | O=c1[nH]cnc2nc(N3CCOCC3)sc12 | -15.7% | -4.6% | -1.7% | -5.8% | -6.5% | -4.65%
8 | CCOC(=O)c1nc2ccccc2nc1NCc1cc(OC)c(OC)c(OC)c1 | -14.9% | -11.9% | -10.8% | 5.65% | -7.9% | -29.4%
9 | c1ccc(C2Cc3ccccc3C2c2ccccc2)cc1 (stereo not given) | 9.85% | 11% | 22.8% | -17.8% | -7.6% | -13.3%
10 | O=C(O)CC(O)(c1ccccc1)c1ccccc1 | 0.05% | -1.7% | -5.05% | -7.9% | 1.4% | 0%
11 | CCCCN(C#N)CCCC | 3% | 1.75% | 27.6% | -97.3% | -16.1% | -32%
12 | CCOC(=O)CSC#N | -2.05% | -0.85% | 1.35% | 7.4% | 21.2% | 2.9%
13 | CCC(C)C(NC(=O)C1CSC(C)(C)N1C=O)C(=O)OC1CCCCC1 (stereo not given) | 38.9% | -13.2% | 19.1% | -13.2% | -4.9% | 9.55%
14 | CCc1ccc2c(c1)C(O)(C#Cc1ccccc1)c1cc(CC)ccc1C2(O)C#Cc1ccccc1 (stereo not given) | 37.5% | 25.2% | 45.5% | 22.9% | -4.8% | 32.7%
15 | CC1CCC2(OC1)OC1CC3C4CC=C5CC(O)CCC5(C)C4CCC3(C)C1C2C (stereo not given) | 21.8% and 13.3% | 16.9% and -23.6% | -1.5% and 3.2% | -3.95% and 4% | 1.35% and 14.8% | 32.9% and 15.3%
16 | COc1ccc(/C(C)=N/N=C\c2cc(OC)c(OC)c(OC)c2)cc1 | 6.95% | 3.15% | -10.8% | 14.8% | 83.2% (active) | 8.2%
17 | C=C1c2nc3ccccc3n2C=C(c2ccc(C)cc2)N1c1ccc(C)cc1 | 24.6% | 18% | 16.2% | 25% | 11.2% | 29.8%
18 | C=C1OC(n2cnc3c(=N)n(O)cnc32)C2OC(C)(C)OC12 (stereo not given) | -3.6% | 4.75% | 13.2% | -16.4% | 1.9% | -16.5%
19 | COC1=C2C[C@H](C)C[C@H](OC)[C@H](O)[C@@H](C)/C=C(\C)[C@H](OC(N)=O)[C@H](OC)/C=C\C=C(/C)C(=O)NC(=C(/C=N/N3CCN(C)CC3)C1=O)C2=O | 7.15% | 0.05% | -7.8% | -8.75% | 2.75% | 18.8%
20 | CCOC(=O)/C(Cc1ccc2ccccc2n1)=N/O | -6.35% | -26.2% | 0.9% | -16.8% | 13.7% | 6.25%

Row | SMILES | growth inhibition [1] | growth inhibition [2] | growth inhibition [3] | growth inhibition [4] | growth inhibition [5] | growth inhibition [6]
21 | ClCc1ccccc1C(c1ccccc1)c1ccccc1 | -0.8% | 20.4% | 7.1% | -32.1% | 24.9% | 21.9%
22 | CSc1c(C)n2c3c(cccc13)CCC2 | -9.7% | -6.6% | -3.8% | -36.7% | 1.35% | 3.3%
23 | C[Si](C)(CCl)N([Si](C)(C)CCl)[Si](C)(C)CCl | 13.1% | 8.55% | 0.7% | -19.7% | -2.6% | -10.1%
24 | C[N+]1(Cc2csc(-c3ccc(Cl)cc3)n2)CCCC1 | -12.5% | -23.1% | 4.55% | 9.75% | -5.7% | -11.7%
25 | CC1(C)CC(O)CC(C)(C)N1 | 2.9% | -8.7% | -1.6% | -2.6% | -1% | 1.9%
26 | O=C(NC12CC3CC(CC(C3)C1)C2)C(=O)c1c[nH]c2ccc([N+](=O)[O-])cc12 | -17.4% | -25.1% | -50.6% | -9.85% | -15.1% | -31.9%
27 | CCN(CC)c1ccc(/C=N/Nc2cc(C)nc3ccc(C4CCCCC4)cc23)cc1 | 25.8% | 4.3% | 21.1% | 3.15% | -2.35% | 44.9%
28 | C=C1C[C@@H](O)C[C@@]2(C)C[C@@H]3OC(=O)C(=C)[C@@H]3C[C@H]12 | -5.9% | -3% | 16.2% | 14.2% | -16.6% | 19.9%
29 | O=C1CCCN(c2ccccc2)N1 | 24.4% | 24.6% | 3.3% | 5.1% | 31.9% | -3.8%
30 | CC(=O)Nc1ccc(N(C)C)cc1 | 0.15% | -3.4% | 0.55% | 10.2% | 14.7% | -7.85%
31 | CCCCCCCCCCCCCCCOc1ccc(OCCCCCCCCCCCC)cc1 | 37.8% | -6.3% | 16.4% | -33% | 4.25% | 11.8%
32 | O=C(Nc1ccc(S(=O)(=O)Nc2nccs2)cc1)c1ccncc1 | -0.05% | -11.3% | 22.3% | 19.1% | 28.3% | 12%
33 | O=c1[nH]c(=O)c2nc(-c3cccnc3)cnc2[nH]1 | 2.8% | -0.1% | -9.7% | 1.6% | 0.85% | 7.45%
34 | Cn1c(O)c(N=NC(=O)Cc2c[nH]c3ccccc23)c2ccccc21 | -6.95% | -3.75% | 4.8% | -7.05% | -2.2% | -19.1%
35 | CN(C)C(=NN=C(N(C)C)N(C)C)N(C)C | 12.2% | -4.2% | 0.05% | -39% | -5.85% | 1.5%
36 | Cc1cc(C(c2ccccc2)n2c3ccccc3c3ccccc32)cc(C)c1O (stereo not given) | 6.5% | 11.3% | 8.45% | 0.25% | -7.55% | 16.4%
37 | CCCCN(CCCC)CCC(O)c1cc(-c2ccc(C(F)(F)F)cc2)nc(C(F)(F)F)c1 (stereo not given) | 98.5% (active) | 56.2% | 97.6% (active) | 97.8% (active) | 47.1% | 96.8% (active)
38 | COC(=O)c1[nH]nc(-c2ccccc2)c1N | 11% | 2.95% | -12.8% | -51.8% | 17.4% | 1.9%
39 | C[n+]1ccc(/C=N/O)cc1 | -5.05% | -22.4% | -0.45% | 2.95% | 8.45% | -11.2%
40 | C=C=C(C)[Si](C)(C)C | -14.8% | 3.85% | -29.9% | -3.25% | -51.5% | -45.9%
